Hits are enriched below; roughly 6.5% of the tested compounds scored in any of these assays.
PMK inhibit: S. pneumoniae PMK inhibition. purified PMK, PK/LDH-coupled NADH absorbance 340 nm. inhibition, % at 10 µM. actives 0.49% (n = 65,000). AID 539;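 active = top-ranked compounds by inhibition in the single 10 µM screen, taking a fixed number of the strongest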;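 note: 0% = full reaction with DMSO carrier and 100% = background rate without enzyme reaction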
NADH coupling: inhibitors of enzymes used to reach an NAD/NADH endpoint. actives 0.02% (n = 65,000). coupled PK/LDH NADH assays, four targets. IC50, µM (series often up to 10 µM), for inactives: at the top dose inhibition;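 active = single-dose screening hits from any of four coupled enzyme assays that gave an IC50 when retested across doses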;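 note: the DPM-DC format reads NADH fluorescence rather than 340 nm absorbance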
Abs 340nm: compounds absorbing at 340 nm | compound absorbance at 340 nm, fold over control | fold change at 10 µM | 65,000 tested, under 10 active;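 active = at 10 µM dose, initial 340 nm absorbance at least 2 fold that of control wells; inactive = change under 2 fold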;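 note: initial absorbance extrapolated from kinetic A340 decline of NADH oxidation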
MK inhibit: S. pneumoniae mevalonate kinase inhibition; purified MK, PK/LDH-coupled NADH absorbance 340 nm; inhibition, % at 10 µM; actives 0.48% (n = 65,000); AID 555;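 active = ranked among the strongest by inhibition in the single 10 µM screen, a fixed top-ranked set picked for dose follow-up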
DPM-DC inhibit: S. pneumoniae DPM-DC inhibition; purified DPM-DC, PK/LDH coupled NADH fluorescence; calls only at 10 µM; actives 0.49% (n = 65,000); AID 556;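 active = the 320 compounds with the highest percent inhibition in the single-dose primary screen, excluding strongly autofluorescent ones, cut at about 32% in these data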;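 note: kinetic rate of NADH fluorescence loss reporting ADP formed by the decarboxylase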
Autofluor 339: intrinsic fluorescence of library compounds, ex339/em460 – biochemical, MLSMR library, data from DPM-DC assay, artefact control, profiling panel; actives 5.5% (n = 65,000); fluorescence fold increase at 10 µM; compound autofluorescence, ex339/em460 nm, NADH buffer; stronger effect = higher value; 1 = no-compound wells, NADH background;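 active = at 10 µM, mean starting fluorescence two-fold or more over control wells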;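 note: signal is the first read of a kinetic run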
Active calls of the source: *; i = inactive; . = no result given; + = active, no number.

SMILES	PMK inhibit	NADH coupling	Abs 340nm	MK inhibit	DPM-DC inhibit	Autofluor 339
N#CC(c1nc2ccccc2nc1N1CCCC1)S(=O)(=O)c1ccccc1 (centres undefined)	5.0	9.0%	1.06	12.0	.	2.26*
CN(C1CCCCC1)S(=O)(=O)c1ccccc1	5.0	5.0%	1.03	6.0	i	1.1
CCOC(=O)CC1(C)NC(=O)c2c(C)sc(C(=O)OCC)c2N1 (centres undefined)	9.0	9.0%	1.06	8.0	.	3.87*
O=C(CCC(=O)c1ccc(F)cc1)OC1CCOC1=O (centres undefined)	1.0	5.0%	1.05	9.0	i	1.15
CCCc1cc(C(=O)N2CCN(c3ccccc3C)CC2)cs1	7.0	5.0%	1.03	7.0	i	1.11
CCOc1ccc(S(=O)(=O)NCc2ccc(F)cc2)c2cccnc12	0.0	10.0%	1.06	1.0	i	3.55*
COc1cc2c(cc1NCc1ccccn1)oc1ccccc12	4.0	3.0%	1.02	4.0	.	2.35*
Cc1ccc(C)c(S(=O)(=O)C(C#N)c2nc3ccccc3nc2N2CCCC2)c1 (centres undefined)	0.0	3.0%	1.04	5.0	.	3.37*
COc1ccc(CCN(C(=O)c2ccc(F)cc2)C2=CC3CCC(C2)N3C)cc1OC (centres undefined)	8.0	4.0%	0.99	3.0	i	1.13
CN1CCN(C(=O)CSc2nc(-c3cccs3)cc(-c3cccs3)c2C#N)CC1	0.0	6.0%	1.12	7.0	i	2.84*
O=C(Nc1ccccc1)c1ccc2nc(-c3ccco3)c(-c3ccco3)nc2c1	4.0	10.0%	1.05	16.0	i	2.56*
Cc1oc2c(CN3CCCC3)c(O)ccc2c(=O)c1-c1ccc(Br)cc1	12.0	10.0%	1.13	7.0	.	3.78*
O=C(Nn1c(-c2ccccc2)nc2ccccc2c1=O)C1CCC1	13.0	6.0%	1.01	1.0	i	1.04
CCOC(=O)N1CCC(NC(=O)c2cnn3cccnc23)CC1	5.0	10.0%	1.05	6.0	i	2.15*
O=C(CSc1nnc(CNC(=O)c2cccs2)o1)Nc1cccc(C(F)(F)F)c1	10.0	2.0%	1.05	3.0	i	1.07
O=C(C1CCN(S(=O)(=O)c2cccc3cccnc23)CC1)N1CCn2c1nc1ccccc12	3.0	4.0%	1.05	4.0	i	1.03
O=C(CSc1n[nH]c(-c2ccc(S(=O)(=O)N3CCCCC3)cc2)n1)Nc1nccs1	7.0	10.0%	1.07	5.0	i	2.61*
COc1ccc(CCNC(=O)CSc2nnc(CNC(=O)c3ccccc3F)o2)cc1OC	7.0	4.0%	1.05	4.0	i	1.09
CCS(=O)(=O)N1CCC(C(=O)NCCc2ccc(C)cc2)CC1	24.0	3.0%	0.99	0.0	i	1.05
O=C1CC(c2cccc(Cl)c2)CC(O)=C1C=NCCCO (centres undefined)	8.0	5.0%	0.98	8.0	i	1.05
COCCN(Cc1cc2cc3c(cc2[nH]c1=O)OCO3)C(=O)c1cccs1	10.0	17.0%	1.13	6.0	+	2.72*
CCN(CC)S(=O)(=O)c1ccc(NC2c3ncccc3C(=O)N2Cc2ccccc2)cc1 (centres undefined)	12.0	21.0%	1.07	50.0*	i	1.08
CCCc1cc(=O)oc2cc3oc(C)c(C)c3cc12	6.0	2.0%	1.02	0.0	i	1.54
CC(C)CC(=O)Nc1cccc(-c2nc3ccccc3o2)c1	2.0	3.0%	1.01	6.0	i	1.2
Cc1c(NC(=O)COC(=O)c2cc3c4ccccc4n(C)c3s2)c(=O)n(-c2ccccc2)n1C	6.0	11.0%	1.23	2.0	i	3.23*
SMILES	PMK inhibit	NADH coupling	Abs 340nm	MK inhibit	DPM-DC inhibit	Autofluor 339
COC(=O)c1ccccc1NS(=O)(=O)c1ccc2c3c(cccc13)C(=O)N2	15.0	16.0%	1.01	6.0	i	2.8*
CCn1c2c(c3cc(C(=O)O)ccc31)CCCC2=O	9.0	21.0%	1.19	18.0	+	2.57*
Cc1cc(/C=N/n2cnnc2)c(C)n1-c1ccc2c(c1)OCO2	5.0	5.0%	1.07	7.0	i	1.01
COc1cc(NC(=O)c2cc(-c3ccco3)on2)c(OC)cc1Cl	5.0	5.0%	1.08	5.0	.	4.59*
COc1ccc(-c2cc(C(F)(F)F)n3nc(C(=O)O)nc3n2)cc1	16.0	11.0%	1.13	9.0	i	2.85*
CN1CCC(N(C)CC(=O)Nc2cccc(Oc3ccccc3)c2)CC1	11.0	9.0%	1.01	15.0	i	1.12
CCN(CC)c1ccc2cc(-c3nc4ccccc4n3C)c(=O)oc2c1	4.0	5.0%	1.05	5.0	.	2.13*

Screening results deposited in PubChem BioAssay by SRMLSC.
